Assay results taken from PubChem BioAssay (NCATS).
Inconclusive results are not listed. The source made the active and inactive calls. Calls follow the shape of the dose curve; as a rule, active = well fitted inhibition curve with a large enough effect; inconclusive = small, poorly fitted or top-dose-only effect; inactive = flat fitted curve, though single readings scatter.

Key:
Test in all cases: qHTS profiling for inhibitors of Plasmodium falciparum proliferation (AID 504749); also: nearly all actives have a fitted effect of over 60% in size
Conditions in all cases: P. falciparum in erythrocytes, SYBR Green DNA, 72 h; series mostly up to 28.7 µM
CP297 = system: CP297
Summary of the method: (§1)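 SYBR Green fluorescence of parasite DNA, read after lysis and overnight dark incubation, measured growth over 72 h in erythrocyte culture at 0.3% parasitemia and 2.5% hematocrit. Data normalised to DMSO and 0.29 uM artemisinin, with plate-drift correction.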

CP305 = system: CP305
Summary of the method: as §1

CP315 = system: CP315
Summary of the method: as §1

CP325 = system: CP325
Summary of the method: as §1

CP329 = system: CP329
Summary of the method: as §1

CP335 = system: CP335
Summary of the method: as §1

DFO2036 = system: DFO2036
Summary of the method: as §1

DIV14 = system: DIV14
Summary of the method: as §1

DIV17 = system: DIV17
Summary of the method: as §1

DIV30 = system: DIV30
Summary of the method: as §1

Dd2 = system: Dd2
Summary of the method: as §1

ECU = system: ECU
Summary of the method: as §1

FAB9 = system: FAB9
Summary of the method: as §1

GB4 = system: GB4
Summary of the method: as §1

HB3 = system: HB3
Summary of the method: as §1

ICS = system: ICS
Summary of the method: as §1

JCK = system: JCK
Summary of the method: as §1

N140 = system: N140
Summary of the method: as §1

P93_24 = system: P93_24
Summary of the method: as §1

P94_40 = system: P94_40
Summary of the method: as §1

Measured: Potency

C=CCSCC1Nc2cc(Cl)c(S(N)(=O)=O)cc2S(=O)(=O)N1 (stereo not drawn)
inactive: CP297 | CP305 | CP315 | CP325 | CP329 | CP335 | DFO2036 | DIV14 | DIV17 | DIV30 | Dd2 | ECU | FAB9 | GB4 | HB3 | ICS | JCK | N140 | P93_24 | P94_40

CCCCC1(COC(=O)CCC(=O)O)C(=O)N(c2ccccc2)N(c2ccccc2)C1=O
inactive: CP297 | CP305 | CP315 | CP325 | CP329 | CP335 | DFO2036 | DIV14 | DIV17 | DIV30 | Dd2 | ECU | FAB9 | GB4 | HB3 | ICS | JCK | N140 | P93_24 | P94_40

Cc1ccccc1N=Nc1ccc(N=Nc2c(O)ccc3ccccc23)c(C)c1
inactive: CP297 | CP305 | CP315 | CP325 | CP329 | CP335 | DFO2036 | DIV14 | DIV17 | DIV30 | Dd2 | ECU | FAB9 | GB4 | HB3 | ICS | JCK | N140 | P93_24 | P94_40

NCC1CCC(C(=O)Oc2ccc(CCC(=O)O)cc2)CC1 (stereo not drawn)
inactive: CP297 | CP305 | CP315 | CP325 | CP329 | CP335 | DFO2036 | DIV14 | DIV17 | DIV30 | Dd2 | ECU | FAB9 | GB4 | HB3 | ICS | JCK | N140 | P93_24 | P94_40

CCOc1ccc(C(=O)OCCN(CC)CC)cc1
inactive: CP297 | CP305 | CP315 | CP325 | CP329 | CP335 | DFO2036 | DIV14 | DIV17 | DIV30 | Dd2 | ECU | FAB9 | GB4 | HB3 | ICS | JCK | N140 | P93_24 | P94_40

CNCc1ccccc1
inactive: CP297 | CP305 | CP315 | CP325 | CP329 | CP335 | DFO2036 | DIV14 | DIV17 | DIV30 | Dd2 | ECU | FAB9 | GB4 | HB3 | ICS | JCK | N140 | P93_24 | P94_40

CCOc1cc(NC(C)=O)ccc1C(=O)OC
inactive: CP297 | CP305 | CP315 | CP325 | CP329 | CP335 | DFO2036 | DIV14 | DIV17 | DIV30 | Dd2 | ECU | FAB9 | GB4 | HB3 | ICS | JCK | N140 | P93_24 | P94_40

COc1ccc(NS(=O)(=O)c2ccc(N)cc2)nn1
inactive: CP297 | CP305 | CP315 | CP325 | CP329 | CP335 | DFO2036 | DIV14 | DIV17 | DIV30 | Dd2 | ECU | FAB9 | GB4 | HB3 | ICS | JCK | N140 | P93_24 | P94_40

CC(N)CCCC(C)(C)O (stereo not drawn)
inactive: CP297 | CP305 | CP315 | CP325 | CP329 | CP335 | DFO2036 | DIV14 | DIV17 | DIV30 | Dd2 | ECU | FAB9 | GB4 | HB3 | ICS | JCK | N140 | P93_24 | P94_40

O=c1[nH]c2cc(C(F)(F)F)c(N3CCOCC3)cc2n(CP(=O)(O)O)c1=O
inactive: CP297 | CP305 | CP315 | CP325 | CP329 | CP335 | DFO2036 | DIV14 | DIV17 | DIV30 | Dd2 | ECU | FAB9 | GB4 | HB3 | ICS | JCK | N140 | P93_24 | P94_40

O=C(Cn1ccnc1[N+](=O)[O-])NCc1ccccc1
inactive: CP297 | CP305 | CP315 | CP325 | CP329 | CP335 | DFO2036 | DIV14 | DIV17 | DIV30 | Dd2 | ECU | FAB9 | GB4 | HB3 | ICS | JCK | N140 | P93_24 | P94_40

Cc1ccc(C(C)C)c(O)c1
inactive: CP297 | CP305 | CP315 | CP325 | CP329 | CP335 | DFO2036 | DIV14 | DIV17 | DIV30 | Dd2 | ECU | FAB9 | GB4 | HB3 | ICS | JCK | N140 | P93_24 | P94_40

O=S1(=O)OC(c2ccc(O)cc2)(c2ccc(O)cc2)c2ccccc21
inactive: CP297 | CP305 | CP315 | CP325 | CP329 | CP335 | DFO2036 | DIV14 | DIV17 | DIV30 | Dd2 | ECU | FAB9 | GB4 | HB3 | ICS | JCK | N140 | P93_24 | P94_40

OCC(O)CS (stereo not drawn)
inactive: CP297 | CP305 | CP315 | CP325 | CP329 | CP335 | DFO2036 | DIV14 | DIV17 | DIV30 | Dd2 | ECU | FAB9 | GB4 | HB3 | ICS | JCK | N140 | P93_24 | P94_40

CC(=O)Nc1ccc(C(=O)O)cc1
inactive: CP297 | CP305 | CP315 | CP325 | CP329 | CP335 | DFO2036 | DIV14 | DIV17 | DIV30 | Dd2 | ECU | FAB9 | GB4 | HB3 | ICS | JCK | N140 | P93_24 | P94_40

CCS(=O)(=O)CCn1c([N+](=O)[O-])cnc1C
inactive: CP297 | CP305 | CP315 | CP325 | CP329 | CP335 | DFO2036 | DIV14 | DIV17 | DIV30 | Dd2 | ECU | FAB9 | GB4 | HB3 | ICS | JCK | N140 | P93_24 | P94_40

Cc1cccc(Nc2ccccc2C(=O)O)c1C
inactive: CP297 | CP305 | CP315 | CP325 | CP329 | CP335 | DFO2036 | DIV14 | DIV17 | DIV30 | Dd2 | ECU | FAB9 | GB4 | HB3 | ICS | JCK | N140 | P93_24 | P94_40

O=c1[nH]c(=O)c2ccccc2o1
inactive: CP297 | CP305 | CP315 | CP325 | CP329 | CP335 | DFO2036 | DIV14 | DIV17 | DIV30 | Dd2 | ECU | FAB9 | GB4 | HB3 | ICS | JCK | N140 | P93_24 | P94_40

O=C(O)COC(=O)Cc1ccccc1Nc1c(Cl)cccc1Cl
inactive: CP297 | CP305 | CP315 | CP325 | CP329 | CP335 | DFO2036 | DIV14 | DIV17 | DIV30 | Dd2 | ECU | FAB9 | GB4 | HB3 | ICS | JCK | N140 | P94_40

CCN(CC)S(=O)(=O)c1ccc(C(=O)O)cc1
inactive: CP297 | CP305 | CP315 | CP325 | CP329 | CP335 | DFO2036 | DIV14 | DIV17 | DIV30 | Dd2 | ECU | FAB9 | GB4 | HB3 | ICS | JCK | N140 | P93_24 | P94_40

CC(=O)Nc1ccccc1
inactive: CP297 | CP305 | CP315 | CP325 | CP329 | CP335 | DFO2036 | DIV14 | DIV17 | DIV30 | Dd2 | ECU | FAB9 | GB4 | HB3 | ICS | JCK | N140 | P93_24 | P94_40

CCOC(=O)c1cccnc1
inactive: CP297 | CP305 | CP315 | CP325 | CP329 | CP335 | DFO2036 | DIV14 | DIV17 | DIV30 | Dd2 | ECU | FAB9 | GB4 | HB3 | ICS | JCK | N140 | P93_24 | P94_40

CCCOC(=O)c1ccc(N)cc1
inactive: CP297 | CP305 | CP315 | CP325 | CP329 | CP335 | DFO2036 | DIV14 | DIV17 | DIV30 | Dd2 | ECU | FAB9 | GB4 | HB3 | ICS | JCK | N140 | P93_24 | P94_40

CC1CC(OC(=O)c2ccccc2O)CC(C)(C)C1 (stereo not drawn)
inactive: CP297 | CP305 | CP315 | CP325 | CP329 | CP335 | DFO2036 | DIV14 | DIV17 | DIV30 | Dd2 | ECU | FAB9 | GB4 | HB3 | ICS | JCK | N140 | P93_24 | P94_40

CC(=O)Oc1cccc(O)c1
inactive: CP297 | CP305 | CP315 | CP325 | CP329 | CP335 | DFO2036 | DIV14 | DIV17 | DIV30 | Dd2 | ECU | FAB9 | GB4 | HB3 | ICS | JCK | N140 | P94_40

COc1ccc(C(=O)N2CCN(CC(=O)N3CCOCC3)CC2)cc1
inactive: CP297 | CP305 | CP315 | CP325 | CP329 | CP335 | DFO2036 | DIV14 | DIV17 | DIV30 | Dd2 | ECU | FAB9 | GB4 | HB3 | ICS | JCK | N140 | P93_24 | P94_40

NNc1nnc(NN)c2ccccc12
inactive: CP297 | CP305 | CP315 | CP325 | CP329 | CP335 | DFO2036 | DIV14 | DIV17 | DIV30 | Dd2 | ECU | FAB9 | GB4 | HB3 | ICS | JCK | N140 | P93_24 | P94_40
